Data on 26 compounds can be found in PubChem BioAssay (EPA / NIEHS).

Read-out in assay [1]: Tissue plasminogen activator (tPA), PLAT (gene 5327)
The assay can be described thus: BSK_BE3C_tPA: BioMAP Diversity Plus: BE3C Assay for Tissue plasminogen activator (tPA) Biomarker Activity (AID 2283041).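 As to outcome: tPA level quantified by ELISA one day after compound addition.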 To be noted: primary human bronchial epithelial cells; actives raise or lower the signal. In outline:
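Gain- or loss-of-signal in tPA, measured by ELISA, derived by bidirectional fitting against DMSO. Cells: human primary bronchial epithelial; read at 24 h after chemical dosing.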

Read-out in assay [2]: Interleukin-8 (IL8), CXCL8 (gene 3576)
The assay can be described thus: BSK_CASM3C_IL8: BioMAP Diversity Plus: CASM3C Assay for Interleukin-8 (IL8) Biomarker Activity (AID 2283042).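 Also: IL-8 protein level quantified by ELISA.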 The note with it: primary human coronary artery smooth muscle cells; actives raise or lower the signal.

Read-out in assay [3]: Human Leukocyte Antigen - DR isotype (HLADR), HLA-DRA (gene 3122)
The assay can be described thus: BSK_CASM3C_HLADR: BioMAP Diversity Plus: CASM3C Assay for Human Leukocyte Antigen - DR isotype (HLADR) Biomarker Activity (AID 2283043).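 Also: cell-surface HLA-DR protein level quantified by ELISA.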 To be noted: primary human coronary artery smooth muscle cells; actives raise or lower the signal.

Read-out in assay [4]: Macrophage colony-stimulating factor (MCSF), CSF1 (gene 1435)
The assay can be described thus: BSK_CASM3C_MCSF: BioMAP Diversity Plus: CASM3C Assay for Macrophage colony-stimulating factor (MCSF) Biomarker Activity (AID 2283044).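 Also: M-CSF protein amount quantified by ELISA after 24 h exposure.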 The note with it: primary human coronary artery smooth muscle cells; actives raise or lower the signal.

Read-out in assay [5]: Low-density lipoprotein receptor (LDLR), LDLR (gene 3949)
The assay can be described thus: BSK_CASM3C_LDLR: BioMAP Diversity Plus: CASM3C Assay for Low-density lipoprotein receptor (LDLR) Biomarker Activity (AID 2283045).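 Also: LDLR protein level on the cell surface quantified by ELISA.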 To be noted: primary human coronary artery smooth muscle cells; actives raise or lower the signal.

Read-out in assay [6]: Monocyte Chemoattractant Protein-1 (MCP1), CCL2 (gene 6347)
The assay can be described thus: BSK_CASM3C_MCP1: BioMAP Diversity Plus: CASM3C Assay for Monocyte Chemoattractant Protein-1 (MCP1) Biomarker Activity (AID 2283046).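 Also: MCP-1 level quantified by ELISA 24 h after dosing.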 To be noted: primary human coronary artery smooth muscle cells; actives raise or lower the signal.

The nature of assay [7]: BSK_CASM3C_Proliferation: Cell Proliferation Assessment in the BioMAP Diversity Plus: CASM3C Assay (AID 2283047).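 Also: sulforhodamine B total protein stain as relative cell number at 560 nm; sub-confluent cells exposed 48 h before staining; fitted both ways against DMSO so gain or loss of cell number.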 The note with it: primary human coronary artery smooth muscle cells.
Read-out in assay [8]: Monokine induced gamma interferon (MIG), CXCL9 (gene 4283)
The assay can be described thus: BSK_CASM3C_MIG: BioMAP Diversity Plus: CASM3C Assay for Monokine induced gamma interferon (MIG) Biomarker Activity (AID 2283048).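 Also: MIG protein level measured by ELISA.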 To be noted: primary human coronary artery smooth muscle cells; actives raise or lower the signal.

Read-out in assay [9]: serum amyloid A (SAA), SAA1 (gene 6288)
The assay can be described thus: BSK_CASM3C_SAA: BioMAP Diversity Plus: CASM3C Assay for serum amyloid A (SAA) Biomarker Activity (AID 2283049).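 Also: SAA protein level quantified by ELISA.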 To be noted: primary human coronary artery smooth muscle cells; actives raise or lower the signal.

A short description of assay [10]: BSK_CASM3C_SRB: Viability Assessment in the BioMAP Diversity Plus: CASM3C Assay (AID 2283050).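 Also: total protein by SRB staining as cytotoxicity measure in parallel cultures; cells exposed to compound for 24 h.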 To be noted: primary human coronary artery smooth muscle cells.

The source made the active and inactive calls. The calls were made as follows: active = hit-call score of the fitted dose curve at least 0.9, where 1 is the maximum; inactive = score below 0.9.

Take `CCCCCCCCCC=O`: the result in assay [1], in [2], in assay [3], in assay [4], in assay [5] and in assay [6] was inactive. Moreover, the outcome in [7], in assay [8], in assay [9] and in assay [10] was inactive.

For `CCc1c(C)cc(N)c(CC)c1N`, the outcome in assay [1], in assay [2], in assay [3], in [4], in assay [5] and in assay [6] was inactive. Besides, the result in [7], in assay [8], in assay [9] and in assay [10] was inactive.

`CC[Si](OC(C)=O)(OC(C)=O)OC(C)=O`: the outcome in [1], in assay [2], in assay [3], in assay [4], in assay [5] and in assay [6] was inactive. In addition, the outcome in assay [7], in [8], in [9] and in assay [10] was inactive.

In the case of `C=CCOC(=O)CCC1CCCCC1`, the result in assay [1], in [2], in assay [3], in assay [4], in assay [5] and in assay [6] was inactive. The result in assay [7], in assay [8], in [9] and in assay [10] was inactive.

What is called AC50 is the midpoint of the concentration-response curve, whichever way the signal moves. For the compound `C#C[C@]1(O)CC[C@H]2[C@@H]3CCC4=Cc5oncc5C[C@]4(C)[C@H]3CC[C@@]21C`, the outcome in assay [1], in assay [2], in [3], in assay [4], in assay [8] and in [9] was inactive. The AC50 is 33.9 µM (active) in assay [5], 0.92 µM (active) in [6], 3.97 µM (active) in [7] and 20 µM (active) in assay [10].

With `O=P(c1ccccc1)(c1ccccc1)c1ccccc1`, the outcome in assay [1], in assay [2], in [3], in assay [4], in [5] and in assay [6] was inactive. Moreover, the result in [7], in assay [8], in assay [9] and in assay [10] was inactive.

On to `O=C(O)c1cn(-c2ccc(F)cc2)c2cc(N3CCNCC3)c(F)cc2c1=O`, for which the outcome in [1], in assay [2], in [3], in assay [4], in [5] and in [6] was inactive. Besides, the outcome in [7], in assay [8], in assay [9] and in assay [10] was inactive.

In the case of `BrC1CCC(Br)C(Br)CCC(Br)C(Br)CCC1Br` (stereo not drawn), the result in assay [1], in [2], in assay [3], in assay [4], in [5] and in [6] was inactive. The outcome in [8], in assay [9] and in assay [10] was inactive. Besides, in [7], the AC50 is 0.11 µM (active).

`c1ccc2c(c1)c1cccc3ccc4cccc2c4c31`: the result in assay [1], in assay [2], in assay [3], in [4], in assay [6] and in assay [7] was inactive. Also, the outcome in [8], in [9] and in [10] was inactive.

`Cc1ccc(Nc2ccc(O)c3c2C(=O)c2ccccc2C3=O)cc1`: the result in [1], in [2], in assay [3], in assay [4], in assay [5] and in assay [6] was inactive. For the same compound, the outcome in [7], in assay [8], in [9] and in [10] was inactive.

As to `O=C1CCCCCCCCCCCCCCO1`, the AC50 was 12.7 µM (active) in [1]; 36.8 µM (active) in assay [2]; 28.4 µM (active) in assay [3]; 29 µM (active) in assay [4]; 30 µM (active) in assay [5]; 31 µM (active) in assay [6]. In addition, the AC50 was 20 µM (active) in [7], 32.6 µM (active) in assay [8], 29.8 µM (active) in [9] and 30.9 µM (active) in assay [10].

On to `CC(C)Oc1ccccc1O`, for which the result in assay [1], in assay [2], in [3], in assay [4], in assay [5] and in [6] was inactive. Moreover, the result in [7], in [8], in assay [9] and in assay [10] was inactive.

For `Cc1cc(C2(c3cc(C)c(O)cc3C)OS(=O)(=O)c3ccccc32)c(C)cc1O`, the outcome in [1], in assay [2], in assay [3], in [4], in assay [5] and in [6] was inactive. For the same compound, the outcome in [7], in assay [8], in [9] and in [10] was inactive.

As to `CC(=O)O[C@]1(C(C)=O)CC[C@H]2[C@@H]3C[C@H](C)C4=CC(=O)CC[C@]4(C)[C@H]3CC[C@@]21C`, the outcome in assay [1], in assay [3], in assay [4], in assay [7], in assay [8] and in [10] was inactive. Besides, the concentration at half-maximal activity (AC50) in assay [2] was 0.0082 µM (active); in assay [5] it was 14.7 µM (active); in assay [6], 0.604 µM (active); in assay [9], 0.0082 µM (active).

For the compound `O=C(O)c1cn(C2CC2)c2cc(N3CCNCC3)c(F)cc2c1=O`, the outcome in assay [1], in assay [2], in assay [3], in assay [5], in [6] and in [7] was inactive. For the same compound, the outcome in assay [8], in [9] and in assay [10] was inactive.

Regarding `CCCCCCCCCCCCCCCCCC(=O)OCC(CC)CCCC` (stereo not drawn), the result in assay [1], in assay [2], in assay [3], in assay [4], in [5] and in assay [6] was inactive. The result in [7], in assay [8], in assay [9] and in [10] was inactive.

Regarding `c1ccc2sc(SN(C3CCCCC3)C3CCCCC3)nc2c1`, the outcome in assay [1], in assay [2], in [3], in [4], in [5] and in assay [6] was inactive. The result in assay [8], in assay [9] and in [10] was inactive. Also, in assay [7], the AC50 was 0.117 µM (active).

On to `Nc1cc([N+](=O)[O-])ccc1Cl`, for which the result in [1], in [2], in assay [3], in [4], in [5] and in assay [6] was inactive. The outcome in assay [7], in [8], in [9] and in assay [10] was inactive.

Take `O=C(O)c1ccc([N+](=O)[O-])cc1`: the result in assay [1], in assay [2], in assay [3], in [4], in assay [5] and in assay [6] was inactive. Moreover, the result in [7], in assay [8], in assay [9] and in assay [10] was inactive.

As for `OC1OC[C@@H](O)[C@H](O)[C@H]1O` (stereo partly drawn), the outcome in assay [1], in [2], in assay [3], in [4], in assay [5] and in [6] was inactive. In addition, the result in assay [7], in assay [8], in [9] and in assay [10] was inactive.

For the compound `CNC[C@H](O)c1cccc(O)c1`, the result in assay [1], in assay [2], in assay [3], in [4], in assay [5] and in assay [6] was inactive. Moreover, the outcome in [7], in assay [8], in [9] and in assay [10] was inactive.

With `CC(C)c1ccc(C(C)C)cc1`, the AC50 was 23.3 µM (active) in [1]; 25.9 µM (active) in assay [3]; 32.4 µM (active) in [4]; 32.4 µM (active) in assay [6]; 31.4 µM (active) in assay [7]; 31.3 µM (active) in assay [8]. The AC50 in assay [10] was 30.6 µM (active). Besides, the result in assay [2], in [5] and in assay [9] was inactive.

On to `Cc1ccc2n[nH]nc2c1`, for which the result in [1], in assay [2], in [3], in assay [4], in assay [5] and in assay [6] was inactive. The result in assay [7], in assay [8], in [9] and in assay [10] was inactive.

For `CC(=O)/C=C/C1=C(C)CCCC1(C)C`, the result in assay [1], in assay [2], in [3], in assay [4], in [5] and in assay [6] was inactive. The outcome in assay [7], in [8], in [9] and in assay [10] was inactive.

Take `CCn1c2ccccc2c2cc(N)ccc21`: the values for the AC50 in assay [1] and in assay [4] were 3.97 µM (active) and 0.426 µM (active), respectively. Moreover, the outcome in assay [2], in assay [3], in [5], in assay [6], in assay [7] and in assay [8] was inactive. For the same compound, the result in assay [9] and in [10] was inactive.

`C=C[Si](OCC)(OCC)OCC`: the outcome in assay [1], in assay [2], in [3], in assay [4], in assay [5] and in [6] was inactive. Moreover, the outcome in assay [7], in [8], in assay [9] and in assay [10] was inactive.
